# Data taken from PubChem BioAssay (NCI).
# This is part of a sample that, as a whole, favours compounds with a hit. Of some 83,000 tested, about 20% had one in any assay.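 Step 1: grow cells in 96-well plates. Step 2: add test compound at a single concentration. Step 3: incubate 48 h. Step 4: record percent growth.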 Calls of active or inactive are those of the source. Rule for the calls: active = growth percent below 10; inactive = the rest.
# Legend:
# Experiment in all cases: NCI-60 one-dose screen, 48 h (100 = growth as untreated, 0 = no growth, -100 = all killed)
# BT-549 breast = details: 10 µM unless noted
# MDA-MB-435 melanoma = details: 10 µM unless noted
# SW-620 colon = details: 10 µM unless noted
# MCF7 breast = details: 10 µM unless noted
# HCT-116 colon = details: 10 µM unless noted
# HCC-2998 colon = details: 10 µM unless noted
# KM12 colon = details: 10 µM unless noted
# T-47D breast = details: 10 µM
SMILES,growth (BT-549 breast),growth (MDA-MB-435 melanoma),growth (SW-620 colon),growth (MCF7 breast),growth (HCT-116 colon),growth (HCC-2998 colon),growth (KM12 colon),growth (T-47D breast)
COc1cc2cc(Oc3ccc(NC(=O)Nc4cccc(C(F)(F)F)c4)cc3)c(C)nc2cc1OCCN1CCCCC1,79.5% (inactive),-92.8% (active),-82% (active),-80.4% (active),-23.1% (active),-50% (active),-92.2% (active),
COc1c(O)c2c3c(c1OC)-c1ccccc1CC3N(S(=O)(=O)c1ccc(C)cc1)CC2 (stereo not drawn),,-0.0173% (active),30% (inactive),20.2% (inactive),38.6% (inactive),89.6% (inactive),27.8% (inactive),62% (inactive)
NC(=S)N/N=C1\c2ccccc2-c2c(F)c(F)c(F)c(F)c21,,99.6% (inactive),59.8% (inactive),28.7% (inactive),5.16% (active),90.1% (inactive),93.5% (inactive),8.63% (active)
Nc1nc(-c2ccnc(Cl)c2)nn1-c1nc2ccccc2s1,106% (inactive),107% (inactive),106% (inactive),97.2% (inactive),107% (inactive),104% (inactive),101% (inactive),
COc1ccc(NS(=O)(=O)c2ccc(-c3cnc(C4CC4)o3)cc2)cc1,58.6% (inactive),1.55% (active),20.1% (inactive),29.4% (inactive),38.8% (inactive),85.9% (inactive),40.2% (inactive),
O=C1/C(=C/c2ccccc2F)CNC/C1=C\c1ccccc1F,,-56.7% (active),-49.8% (active),-47% (active),-81.8% (active),,-80.1% (active),9.26% (active)
COc1ccc(/C=C2\SC(=O)N(CN3CCN(c4cc5c(cc4F)c(=O)c(C(=O)O)cn5C4CC4)CC3)C2=O)cc1,86.4% (inactive),98% (inactive),99.8% (inactive),95.2% (inactive),85.7% (inactive),104% (inactive),103% (inactive),
O=S(=O)(Nc1ccccc1Cl)c1ccc(-c2cnc(C3CC3)o2)cc1,49.5% (inactive),-35.2% (active),26.2% (inactive),15.7% (inactive),22.3% (inactive),39.9% (inactive),20.5% (inactive),
COC(=O)[C@@]12CC[C@@H](C)[C@]3(C[C@@H](c4ccoc4)OC3=O)[C@H]1CC[C@@H]1O[C@@]12C,101% (inactive),99.8% (inactive),97.1% (inactive),96.7% (inactive),95.5% (inactive),101% (inactive),103% (inactive),
COc1cc(OCc2cccc(-c3ccc(C(O)c4nccs4)cc3)c2C)cc(OC)c1C=O (stereo not drawn),39.6% (inactive),30.8% (inactive),56% (inactive),7.09% (active),23.1% (inactive),73.9% (inactive),71% (inactive),
CN(C)c1ccc(/C=C(\C#N)c2cc3ccccc3n2C)cc1,37.6% (inactive),-26.9% (active),21% (inactive),15.1% (inactive),10.6% (inactive),20.1% (inactive),18.5% (inactive),
CCCCCCCC/C=C\CCCCCCCCOc1cccc(CC(=O)NCC[N+]2(C)CCOCC2)c1,98.8% (inactive),94% (inactive),89.1% (inactive),83.8% (inactive),78.5% (inactive),80.6% (inactive),64.1% (inactive),
CCOC(=O)c1cnn(CC(O)c2ccc(F)cc2)c1NC(=O)Nc1ccccc1F (stereo not drawn),80.1% (inactive),102% (inactive),101% (inactive),93.1% (inactive),89.4% (inactive),115% (inactive),94.3% (inactive),
O=C(c1ccccc1)C(Br)C(Br)c1cccc([N+](=O)[O-])c1 (stereo not drawn),74.8% (inactive),22.5% (inactive),-100% (active),24.8% (inactive),-91% (active),89.5% (inactive),33.7% (inactive),
CCC(C)Oc1cc(/C=N/NC(=O)c2cnn3c2NC(c2ccccc2)C3)ccc1OC (stereo not drawn),40.7% (inactive),0.38% (active),27.3% (inactive),18.5% (inactive),22% (inactive),72.3% (inactive),20.2% (inactive),
Cc1ccc(S(=O)(=O)N(c2ccc(Cl)cc2)c2ccc(Br)cc2C(=O)O)cc1,134% (inactive),107% (inactive),104% (inactive),104% (inactive),113% (inactive),115% (inactive),108% (inactive),

SMILES,growth (BT-549 breast),growth (MDA-MB-435 melanoma),growth (SW-620 colon),growth (MCF7 breast),growth (HCT-116 colon),growth (HCC-2998 colon),growth (KM12 colon),growth (T-47D breast)
CCCCCCCC/C=C\CCCCCCCCOc1cccc(CC(=O)NCC[N+](C)(C)C)c1,74.4% (inactive),91.5% (inactive),96.5% (inactive),90.8% (inactive),75.2% (inactive),66.1% (inactive),57.8% (inactive),
Cc1ccc(N(CSc2ccc(Cl)cc2)CSc2ccc(Cl)cc2)cc1,19.1% (inactive),40.8% (inactive),31.4% (inactive),65.6% (inactive),38.9% (inactive),88.1% (inactive),18.4% (inactive),
CCN(CC)c1ccc2c(c1)OS(=O)(=O)N=C2,95.7% (inactive),101% (inactive),103% (inactive),94.7% (inactive),99.5% (inactive),114% (inactive),113% (inactive),
COc1c(Cl)ccc2c(-c3nc4cc(Cl)c(F)cc4s3)cc(=O)oc12,107% (inactive),102% (inactive),90.9% (inactive),96.2% (inactive),88.4% (inactive),108% (inactive),79.4% (inactive),
c1ccc2cc(Cn3c(-c4ccc5ccccc5c4)[n+](Cc4ccc5ccccc5c4)c4ccccc43)ccc2c1,-46.5% (active),-80.4% (active),-85% (active),-70.1% (active),-61% (active),-88.7% (active),-90.6% (active),
CCCCCCCCCCCCCCCC[N+]1(C)CCOCC1,15.1% (inactive),26.9% (inactive),6.63% (active),61.6% (inactive),18.2% (inactive),13.9% (inactive),-94.4% (active),
COc1cc(Cn2cc(F)c(=O)[nH]c2=O)cc(OC)c1,95.4% [50 µM] (inactive),109% [50 µM] (inactive),102% [50 µM] (inactive),104% [50 µM] (inactive),111% [50 µM] (inactive),114% [50 µM] (inactive),108% [50 µM] (inactive),
Cn1c2ccccc2c2nn(Cc3ccccc3)c(=O)nc21,110% (inactive),112% (inactive),99.3% (inactive),95.1% (inactive),109% (inactive),114% (inactive),104% (inactive),
N#Cc1c(-c2cccc(F)c2)cc(-c2ccc(Br)s2)[nH]c1=O,65.7% (inactive),-25.8% (active),28.6% (inactive),63.4% (inactive),30.8% (inactive),110% (inactive),60.1% (inactive),
COc1cc2cc(Oc3ccc(NC(=O)Nc4ccc(Cl)c(C(F)(F)F)c4)cc3)c(C)nc2cc1OCCN1CCCCC1,71.7% (inactive),-95.9% (active),-89.4% (active),-85.9% (active),-46.3% (active),-38.6% (active),-79.6% (active),
CCSc1nnc2c3cc(Br)ccc3n(C)c2n1,95.6% (inactive),104% (inactive),103% (inactive),84.3% (inactive),95.6% (inactive),111% (inactive),103% (inactive),
COc1cc(-c2nc(SC(C)C)nc(Nc3ccccc3C)c2C#N)cc(OC)c1OC,109% (inactive),106% (inactive),104% (inactive),101% (inactive),114% (inactive),106% (inactive),104% (inactive),
Fc1c[c-]c(-c2ccccn2)c(F)c1.Fc1c[c-]c(-c2ccccn2)c(F)c1.[Cl][Pt+].[Cl][Pt+].c1ccc([PH+](C[PH+](c2ccccc2)c2ccccc2)c2ccccc2)cc1,15.8% (inactive),5.73% (active),15.5% (inactive),8.56% (active),8.2% (active),22.4% (inactive),12.3% (inactive),
COc1ccc(/C=N/NC(=O)c2cnn3c2NC(c2ccccc2)C3)cc1OC1CCCC1 (stereo not drawn),93.3% (inactive),61.7% (inactive),97.5% (inactive),86.2% (inactive),82% (inactive),110% (inactive),81.3% (inactive),
COC(=O)c1ccc(C(=O)Nc2ccccc2N)cc1,60% (inactive),77.7% (inactive),72.3% (inactive),69.2% (inactive),75.4% (inactive),85.8% (inactive),86.3% (inactive),
CCCCC/C=C\C/C=C/CCCCCCCCNC(=O)Nc1ccc([N+](=O)[O-])cc1,109% (inactive),68.3% (inactive),31.6% (inactive),103% (inactive),40% (inactive),95.3% (inactive),23.9% (inactive),
